PubChem BioAssay AID1494158 (National Center for Advancing Translational Sciences (NCATS), 2020)
Inconclusive results are not listed. Calls of active or inactive are those of the source. The call rests on the fitted dose curve.

Experiment: VSV-G qHTS counterscreen for inhibitors of SARS-S pseudo-typed particle cell entry
Conditions: VSV-G pseudotyped particle entry counterscreen, luciferase; series mostly up to 57.1 µM

Row | Structure (SMILES) | Potency
1 | Nc1ccn([C@@H]2O[C@H](CO)[C@@H](O)C2(F)F)c(=O)n1 | 171 nM (active)
2 | CC[C@@]1(O)C(=O)OCc2c1cc1n(c2=O)Cc2cc3c([N+](=O)[O-])cccc3nc2-1 | 124 nM (active)
3 | O=C(Nc1ccc(Cl)cc1)Nc1ccc(Cl)c(C(F)(F)F)c1 | 9610 nM (active)
4 | CC(CN(C)C)CN1c2ccccc2CCc2ccccc21 (stereo not given) | inactive
5 | CCC(C)(C)C(=O)O[C@H]1C[C@@H](C)C=C2C=C[C@H](C)[C@H](CC[C@@H]3C[C@@H](O)CC(=O)O3)[C@H]21 | 1210 nM (active)
6 | COC(=O)C[C@](O)(CCCC(C)(C)O)C(=O)O[C@@H]1C(OC)=C[C@]23CCCN2CCc2cc4c(cc2[C@H]13)OCO4 | 1360 nM (active)
7 | NCCNc1ccc(NCCN)c2c1C(=O)c1ccncc1C2=O | 3410 nM (active)
8 | COc1cc2nccc(Oc3ccc(NC(=O)NC4CC4)c(Cl)c3)c2cc1C(N)=O | 17100 nM (active)
9 | Nc1nc(Cl)nc2c1ncn2C1CC(O)C(CO)O1 (stereo not given) | 5410 nM (active)
10 | CN1CC[C@H](CN2c3ccccc3Sc3ccccc32)C1 | inactive
11 | C[C@]12CC[C@H](O)C[C@H]1CCC1C2CC[C@]2(C)[C@@H](c3ccc(=O)oc3)C[C@H]3O[C@]132 (stereo not given in full) | 9610 nM (active)
12 | CCCCCCCCCCCC[n+]1ccc2ccccc2c1 | 1920 nM (active)
13 | CC[C@@H]([C@H](C)O)n1ncn(-c2ccc(N3CCN(c4ccc(OC[C@@H]5CO[C@@](Cn6cncn6)(c6ccc(F)cc6F)C5)cc4)CC3)cc2)c1=O | 6810 nM (active)
14 | Cc1cc(C(C#N)c2ccc(Cl)cc2)c(Cl)cc1NC(=O)c1cc(I)cc(I)c1O (stereo not given) | 30400 nM (active)
15 | C=C(C)[C@H]1Cc2c(ccc3c2O[C@@H]2COc4cc(OC)c(OC)cc4[C@@H]2C3=O)O1 | 38.3 nM (active)
16 | C[C@@H]1CCO[C@H]2Cn3cc(C(=O)NCc4ccc(F)cc4F)c(=O)c(O)c3C(=O)N12 | 5.4 nM (active)
17 | CC(=O)Oc1ccccc1C(=O)Nc1ncc([N+](=O)[O-])s1 | 6810 nM (active)
18 | COc1cc([C@@H]2c3cc4c(cc3C(O[C@@H]3O[C@@H]5CO[C@@H](c6cccs6)OC5[C@H](O)[C@H]3O)C3COC(=O)[C@@H]32)OCO4)cc(OC)c1O (stereo not given in full) | 857 nM (active)

Row | Structure (SMILES) | Potency
19 | COc1cccc2c1C(=O)c1c(O)c3c(c(O)c1C2=O)C[C@@](O)(C(=O)CO)C[C@@H]3O[C@H]1C[C@H](N)[C@H](OC2CCCCO2)[C@H](C)O1 (stereo not given in full) | 9610 nM (active)
20 | CC(C)C(=O)Oc1ccc(CO)cc1[C@H](CCN(C(C)C)C(C)C)c1ccccc1 | 27100 nM (active)
21 | O=C1c2c(O)ccc(O)c2C(=O)c2c(NCCNCCO)ccc(NCCNCCO)c21 | 171 nM (active)
22 | CC[C@@]1(O)C(=O)OCc2c1cc1n(c2=O)Cc2c-1nc1ccccc1c2/C=N/OC(C)(C)C | 76.4 nM (active)
23 | C/C=C(/C)C(=O)O[C@H]1C(C)=CC23C(=O)C(C=C(CO)[C@@H](O)[C@]12O)[C@H]1[C@@H](C[C@H]3C)C1(C)C (stereo not given in full) | 215 nM (active)
24 | CC(C)C[C@H](NC(=O)[C@H](CCc1ccccc1)NC(=O)CN1CCOCC1)C(=O)N[C@@H](Cc1ccccc1)C(=O)N[C@@H](CC(C)C)C(=O)[C@@]1(C)CO1 | 764 nM (active)
25 | Cc1c(N)nc(C(CC(N)=O)NCC(N)C(N)=O)nc1C(=O)NC(C(=O)NC(C)C(O)C(C)C(=O)NC(C(=O)NCCc1nc(-c2nc(C(=O)NCCCN[C@@H](C)c3ccccc3)cs2)cs1)C(C)O)C(O[C@@H]1O[C@@H](CO)[C@@H](O)[C@H](O)[C@@H]1O[C@H]1O[C@H](CO)[C@@H](O)[C@H](OC(N)=O)[C@@H]1O)c1cnc[nH]1 (stereo not given in full) | 304 nM (active)
26 | COC(=O)C1=C(C)NC(C)=C(C(=O)OCC(C)C)C1c1ccccc1[N+](=O)[O-] (stereo not given) | 24100 nM (active)
27 | C=CC1(C)CC(=O)C2(O)C(C)(O1)C(OC(C)=O)C(OC(=O)CCN(C)C)C1C(C)(C)CCC(O)C12C (stereo not given) | inactive
28 | COc1ccc(Cc2nccc3cc(OC)c(OC)cc23)cc1OC | 19200 nM (active)
29 | C[n+]1c2cc(N)ccc2cc2ccc(N)cc21 (tested in a mixture with another compound) | 4820 nM (active)
30 | Cc1nnc(C(=O)NC(C)(C)c2nc(C(=O)NCc3ccc(F)cc3)c(O)c(=O)n2C)o1 | 17.1 nM (active)
31 | CC(C)OC(=O)[C@H](C)N[P@](=O)(CO[C@H](C)Cn1cnc2c(N)ncnc21)Oc1ccccc1 | 242 nM (active)
32 | COc1cccc2c1C(=O)c1c(O)c3c(c(O)c1C2=O)C[C@@](O)(C(C)=O)C[C@@H]3O[C@H]1C[C@H](N)[C@H](O)[C@H](C)O1 | 1920 nM (active)
33 | CO[C@@]12[C@H](COC(N)=O)C3=C(C(=O)C(C)=C(N)C3=O)N1C[C@@H]1N[C@@H]12 | 3410 nM (active)
34 | CC(C)(C)C(=O)OCOP(=O)(COCCn1cnc2c(N)ncnc21)OCOC(=O)C(C)(C)C | 68.1 nM (active)
35 | COc1cc2c(cc1Cc1cccc(Cl)c1F)c(=O)c(C(=O)O)cn2[C@H](CO)C(C)C | 215 nM (active)
